Results reported in PubChem BioAssay (EPA / NIEHS).
Active and inactive are the calls of the source. The calls were made as follows: active = hit-call score of the fitted dose curve at least 0.9, where 1 is the maximum; inactive = score below 0.9.

The compounds below were run on DNA damage-inducible transcript 3 (DDIT3), DDIT3 (gene 1649) (assay: LTEA_HepaRG_DDIT3: Life Technologies and Expression Analysis (LTEA) Assay for DNA damage-inducible transcript 3 (DDIT3) using HepaRG (AID 2283488)). Settings: mRNA level, 48 h; actives raise or lower the signal.
Protocol: LTEA_HepaRG is a cell based, multiplexed-readout assay that uses HepaRG, a human liver cell line, with measurements taken at 48 hours after chemical dosing on a 96-well plate.LTEA_HepaRG_DDIT3 is one of 102 assay component(s) measured in the LTEA HepaRG cell culture assay. It is a marker of Oxidative Stress.Data from the assay component LTEA_HepaRG_DDIT3 was analyzed into 1 endpoint. This assay endpoint, LTEA_HepaRG_DDIT3, was analyzed with bidirectional fitting relative to DMSO as the negative control and baseline of activity. Using a type of inducible reporter, measures of mRNA induction for gain or loss-of-signal activity can be used to understand regulation of transcription factor activity. To generalize the intended target to other relatable targets, this assay endpoint is annotated to the dna binding intended target family, where the subfamily is basic leucine zipper.
A total of 1060 chemcials from the ToxCast library were tested in eight-point concentration-response experiments. Cell culture and cytotoxicity assays were conducted at Thermo Fisher Scientific's Custom Services facility (Madison, WI). A single lot of human HepaRG cells (Thermo Fisher Scientific, Frederick, MD) was used for the cell culture experiments. 96-well format collagen type I coated plates of human HepaRG cells were prepared using established methods. Briefly, cryopreserved HepaRG cells were thawed, plated at a density of approximately 100,000 cells/well in HepaRG Thaw, Plate, and General Purpose media (HPRG770, Thermo Fisher Scientific), and incubated for 48 hours. 0.5% DMSO was selected as vehicle control to balance the requisite need of DMSO in HepaRG cultures to maintain differentiation (for example, baseline metabolism, proportions of hepatocytes vs. cholangiocytes), while enabling further hepatic receptor pathway activation (for example, PXR and CAR) in response to chemical exposure. 48 hours after plating, the culture medium was replaced with HepaRG Serum-Free Incudtion Media. Cells were exposed to each test chemical in duplicate and maintained in CO2 incubators for another 48 hours. Chemical plates were thawed to room temperature and 200x concentrations of treatment groups were prepared. 8-point conentration-reponse curves were made with the highest exposure at 100 uM, followed by half-log dilutions, all in 0.5% DMSO. Each test plate contained variouse controls, induction positive controls (1mM phenobarbital), cytotoxicity positive controls ([…] aflatoxin B1), vehicle controls (0.5% DMSO), and total lysis controls (0.5% DMSO). Cell morphology images were taken using an Essen IncuCyte FLR automated microscope, with six 96-well plates imaged in about 24 minutes. Images were captured and exported and JPEG files. Spent culture media was transfered to black-well plates for the LDH assay, and remaining media was sorted at -80 C for later use. Cells were treated with RLT buffer and frozen until shipped for gene expression analysis. Total RNA was isolated from the cell suspension in 75 uL of Buffer RLT (Qiagen, Germantown, MD 20874) by Quintiles/Expression Analysis (Durham, NC) using a custom isolation procedure. Total RNA from each plate well was transferred to a preamplification plate. Fluidigm's 96.96 Dynamic ArrayTM (Fluidigm, Amsterdam, the Netherlands) technology was used for gene expression analyses by quantitative reverse transcription polymerase chain reaction (qRT-PCR, performed by Quintiles/Expression Analysis, Durham, NC)89. Standard TaqManTM Assays (Applied Biosystems/ThermoFisher Scientific, Foster City, CA) were used to assess the expression of 93 genes selected based on their selectivity and sensitivity to important hepatic receptors known to be modulated by environmental chemicals; importance in human hepatocyte functionality; and hepatotoxicity. […]

| Compound | outcome | AC50 |
| --- | --- | --- |
| COCCO | inactive | – |
| CCNc1nc(N)nc(Cl)n1 | inactive | – |
| CCCCCOC(=O)COc1cc(N2C(=O)C3=C(CCCC3)C2=O)c(F)cc1Cl | inactive | – |
| C[C@]12CC[C@@H]3c4ccc(O)cc4C[C@@H](CCCCCCCCCS(=O)CCCC(F)(F)C(F)(F)F)[C@H]3[C@@H]1CC[C@@H]2O (stereo not given in full) | – | 9.92 µM (active) |
| CCCCOC(=O)C(C)Oc1ccc(Oc2ccc(C(F)(F)F)cn2)cc1 (stereo not given) | inactive | – |
| CCOC(=O)c1ccc(O)cc1 | inactive | – |
| CC(C)(c1ccc(O)cc1)c1ccc(O)cc1 | inactive | – |
| O=C(Nc1ccc([N+](=O)[O-])cc1Cl)c1cc(Cl)ccc1O | – | 3.35 µM (active) |
| Oc1ccc(C(c2ccc(O)cc2)C(Cl)(Cl)Cl)cc1 | – | 80.3 µM (active) |
| OB(O)O | inactive | – |
| c1ccc(Nc2ccccc2)cc1 | inactive | – |
| O=C(c1ccc(O)cc1O)c1ccc(O)cc1O | inactive | – |
| CC(C)CCCCCCc1ccc(O)cc1 | inactive | – |
| COC(=O)CSc1cc(N=c2sc(=O)n3n2CCCC3)c(F)cc1Cl | inactive | – |
| CC(=O)[C@H]1CC[C@H]2[C@@H]3CCC4=CC(=O)CC[C@]4(C)[C@H]3CC[C@]12C | – | 27.2 µM (active) |
| C#C[C@]1(O)CC[C@H]2[C@@H]3CCC4=CC(=O)CC[C@@H]4[C@H]3CC[C@@]21CC | inactive | – |
| C#CCOC(=O)[C@@H](C)Oc1ccc(Oc2ncc(Cl)cc2F)cc1 | inactive | – |
| CCCCCCC(C)OC(=O)COc1nc(F)c(Cl)c(N)c1Cl (stereo not given) | inactive | – |
| N[C@@H](Cc1cc(I)c(Oc2ccc(O)c(I)c2)c(I)c1)C(=O)O | – | 49.7 µM (active) |
| O=C(c1ccccc1)C1CCCCC1 | inactive | – |

| Compound | outcome | AC50 |
| --- | --- | --- |
| CCCN(CCC)c1c([N+](=O)[O-])cc(C(F)(F)F)c(N)c1[N+](=O)[O-] | inactive | – |
| CCOC(=O)C(C)Oc1ccc(Oc2cnc3cc(Cl)ccc3n2)cc1 (stereo not given) | inactive | – |
| COC(=O)c1ccc(I)cc1S(=O)(=O)NC(=O)Nc1nc(C)nc(OC)n1 | inactive | – |
| CCN(Cc1c(F)cccc1Cl)c1c([N+](=O)[O-])cc(C(F)(F)F)cc1[N+](=O)[O-] | inactive | – |
| CC1(C)C(C=C(Cl)Cl)C1C(=O)OCc1cccc(Oc2ccccc2)c1 (stereo not given) | inactive | – |
| CCOC(=O)NCCOc1ccc(Oc2ccccc2)cc1 | – | 89 µM (active) |
| N#CSCSc1nc2ccccc2s1 | inactive | – |
| CSC(=O)c1cccc2nnsc12 | inactive | – |
| CCN(CC)C(=O)c1cccc(C)c1 | inactive | – |
| Cc1nn(C)c(Oc2ccccc2)c1C=NOCc1ccc(C(=O)OC(C)(C)C)cc1 | – | 3.27 µM (active) |
| CCCCC(CC)CN1C(=O)C2C3C=CC(C3)C2C1=O (stereo not given) | – | 72.7 µM (active) |
| O=C(O)C1(C(=O)Nc2ccc(Cl)cc2Cl)CC1 | inactive | – |
| CCOC(=O)C(C)Oc1ccc(Oc2nc3ccc(Cl)cc3o2)cc1 (stereo not given) | inactive | – |
| CN(C)C(=O)Nc1ccc(Cl)c(Cl)c1 | inactive | – |
| S=C([S-])NCCNC(=S)[S-].[Mn+2] | – | 6.1 µM (active) |
| CCCCOCCOCCOCc1cc2c(cc1CCC)OCO2 | inactive | – |
| CCC(C)OC(=O)N1CCCCC1CCO (stereo not given) | inactive | – |
| CCCN(CCC)C(=O)SCC | inactive | – |
| CC(=O)S[C@@H]1CC2=CC(=O)CC[C@]2(C)[C@H]2CC[C@@]3(C)[C@@H](CC[C@@]34CCC(=O)O4)[C@H]12 | inactive | – |
| CCCOC(=O)c1ccc(C(=O)OCCC)nc1 | inactive | – |
